According to PubChem BioAssay (NCI):
Where “and” joins values, the source holds several entries; their conditions need not be identical. Equal entries are not always repeated. This is part of a sample that, as a whole, favours compounds with a hit. Of some 79,000 tested, about 15% had one in any assay. A number with no mark means an inactive call. Calls of active or inactive are those of the source. Rule as the data show it: active = growth inhibition above about 70%; inactive = the rest.

Legend:
[1] = NCI Yeast Anticancer Drug Screen. Data for the rad50 strain (AID 155);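 also: 0% = growth of vehicle-only cultures of the same strain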; conditions: S. cerevisiae rad50 strain growth inhibition; at 50.0 µM; stronger effect = higher value
Outline: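 Cells are treated with compound, grown, and their growth is then scored against vehicle-only cultures of the same repair-deficient yeast strain.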

[2] = NCI Yeast Anticancer Drug Screen. Data for the mec2-1 strain (AID 157); conditions: S. cerevisiae mec2-1 strain, at 50.0 µM, stronger effect = higher value
Outline: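 Mutant yeast (mec2-1) grown with compound; growth inhibition relative to vehicle control reported.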

[3] = NCI Yeast Anticancer Drug Screen. Data for the sgs1 mgt1 strain (AID 161);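 also: 0% = growth of cultures given vehicle only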; conditions: S. cerevisiae sgs1 mgt1 strain, at 50.0 µM, stronger effect = higher value
Outline: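 Percent growth inhibition was derived by comparing compound-exposed mutant yeast with vehicle-exposed cultures. The strain carries alterations in DNA damage repair.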

[4] = NCI Yeast Anticancer Drug Screen. Data for the cln2 rad14 strain (AID 165);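 also: 0% = growth equal to vehicle treated cultures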; conditions: S. cerevisiae cln2 rad14 strain, at 50.0 µM, stronger effect = higher value
Outline: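 Readout is yeast growth inhibition versus vehicle-treated controls, using a strain with cln2 and rad14 alterations exposed to compound.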

[5] = NCI Yeast Anticancer Drug Screen. Data for the bub3 strain (AID 167); conditions: S. cerevisiae bub3 mutant strain, at 50.0 µM, stronger effect = higher value
Outline: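 Part of a panel of yeast mutants defective in DNA damage repair or cell cycle regulation. Each strain is grown with compound, and inhibition is calculated relative to solvent-treated cultures.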

[6] = NCI Yeast Anticancer Drug Screen. Data for the mlh1 rad18 strain (AID 175); conditions: S. cerevisiae mlh1 rad18 strain growth inhibition; at 50.0 µM; stronger effect = higher value
Outline: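 Genetically defined yeast (DNA repair-deficient) exposed to compounds; growth inhibition determined relative to vehicle.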

Row | SMILES | growth inhibition [1] | growth inhibition [2] | growth inhibition [3] | growth inhibition [4] | growth inhibition [5] | growth inhibition [6]
1 | NC(Cc1ccc(N(CCCl)Cc2ccccc2)cc1)C(=O)O (configuration not stated) | 10.1% | -13.2% | 2% | -3.85% | -29.2% | -31.5%
2 | NC(P(=O)(O)O)P(=O)(O)O | 4.15% | -1.2% | 16.7% | 15.3% | 18.4% | 7.1%
3 | CC(C)N([P-]C(=O)[P-]N(C(C)C)C(C)C)C(C)C.[C-]#[O+].[C-]#[O+].[C-]#[O+].[C-]#[O+].[C-]#[O+].[C-]#[O+].[Fe].[Fe] (configuration not stated) | 3.4% | 0.15% | 3.55% | 11.3% | 2.3% | -0.9%
4 | CC1OC(O[C@@H]2C=C3CC[C@@H]4[C@H](CC[C@]5(C)[C@@H](c6ccc(=O)oc6)CC[C@]45O)[C@@]3(C)CC2)C(O)C(O)C1O (some centres not stated) | 2.85% | -37.5% | -25% | 13.1% | -15.9% | 4.7%
5 | O=NN(CCF)C(=O)NCCO | 1.9% | -7.3% | 7.75% | 12.4% | 1.75% | -32.2%
6 | CSCCC([NH-])C(=O)O.CSCCC([NH-])C(=O)O.[Cu+2] (configuration not stated) | -18.1% | 7.95% | -9.2% | -33.3% | -13.1% | -2.5%
7 | CN1CCN(Cc2ccccc2)CC1CC#N (configuration not stated) | -17.3% | -34.8% | -24.1% | -0.2% | 2.65% | -30.9%
8 | Cc1ccc(SP(=S)(Sc2ccc(C)cc2)Sc2ccc(C)cc2)cc1 | 11.7% | -65.8% | -4.15% | -29.9% | -12.2% | 10%
9 | CC1COC(Nc2cccc3c2CCCC3)=N1 (configuration not stated) | -10.1% | -13.7% | -10.6% | -34% | -8.1% | 3%
10 | NC(=O)c1cc([N+](=O)[O-])cc([N+](=O)[O-])c1 | 1.35% | -16.2% | 9.1% | 0% | 3.35% | 14.8%
11 | CN(C)CCc1ccccc1 | -15.1% | 2.35% | 13.9% | 20.8% | -2.3% | 11.1%
12 | O=P(Cc1ccccc1)(Oc1ccccc1)Oc1ccccc1 | 89.8% (active) | 56.5% | 82.2% (active) | 24.8% | 40.1% | 74.8% (active)
13 | NC(CCOCCP(=O)(O)O)C(=O)O (configuration not stated) | -51.3% | -36.4% | -44% | -8% | -15.3% | -40.1%
14 | CCn1nnnc1N | 3.35% | 15.9% | 11.1% | 16.4% | 17.8% | 14%
15 | c1cc2c(c(NC3=NCCO3)c1)CCCC2 | 3.4% and 5.65% | 1.05% and -2.1% | -2.5% and 6.05% | -45.5% and 0.05% | -5.35% and 39.4% | -1.1% and -6.15%
16 | COC(=O)C1C(OC(=O)C(Cl)(c2ccccc2)c2ccccc2)CC2CCC1N2C (configuration not stated) | -5.25% | -6.35% | -19.6% | 7.65% | -21.1% | -6.9%
17 | [O-][n+]1c2ccccc2nn1-c1ccc(N(CCCl)CCCl)cc1 | 7.2% | 0.35% | -2.05% | -6.95% | -16.9% | -22.1%
18 | O=C1NC(=O)C(Br)C(=O)N1 (tested in a mixture with another compound) | -8.5% | 8.95% | 0.5% | -19.6% | -1.95% | -0.3%
19 | NC(=NC(c1ccccc1)c1ccccc1)N[N+](=O)[O-] | -4.1% | 5.3% | -12.6% | 2.95% | 7.45% | -17.9%

Row | SMILES | growth inhibition [1] | growth inhibition [2] | growth inhibition [3] | growth inhibition [4] | growth inhibition [5] | growth inhibition [6]
20 | CCN(CC)C(=O)N1CN(c2ccccc2)C2(CCN(CCCSc3ccc(F)cc3)CC2)C1=O | 13.5% | 0.65% | 15.8% | 12.4% | 48.4% | 20.6%
21 | CN1CCC23CC=CCC2C1Cc1ccc([N+](=O)[O-])cc13 (configuration not stated) | -4.15% | 11.3% | 7.25% | -3.15% | 2.4% | 35%
22 | NC(=O)OCCc1c2ccccc2nc2ccccc12 | 19.6% and 47.6% | 3.75% and 51.5% | 11.5% and 49.9% | 2.6% and 42.4% | 8.15% and 34.1% | 16.1% and 64.5%
23 | CC([NH-])C[NH-].[Na+].[O]=[Co][O-] (configuration not stated) | 8.4% | 11.9% | 24.5% | -21.6% | -0.25% | 10.3%
24 | [Mg]=[Se] | 16.6% | 3.15% | 14.4% | -6.5% | 6% | 38.8%
25 | C=CC(=O)NCNC(=O)C=C | 21.9% and 5.15% | 19.3% and 1.85% | 8.75% and -4.05% | 10.6% and 4.3% | 5.25% and -11.3% | -15.8% and -2.9%
26 | C[N+](C)(C)Cc1cccc([N+](=O)[O-])c1 | -47.9% | -5.5% | -3.8% | -40.7% | -4% | 13.2%
27 | COc1ccc(CC(N)c2ccccc2)cc1 (configuration not stated) | 8.25% | 18.1% | 6.4% | 10.2% | 12.8% | -3.5%
28 | C=CCN(CC=C)C1CCOC(OC)C1O (configuration not stated) | -19.4% | -20.5% | -9.35% | -5.05% | -12% | -14.2%
29 | Cc1ccc2[nH]cc(CCN(C)C)c2c1 | 22.6% | -16.5% | 8.25% | 7.65% | 10.2% | 19.6%
30 | Cn1c(O)c(C=N)c(=O)n(C)c1=O | 15.1% | 5.4% | -2.6% | 7.45% | 0.8% | 4.7%
31 | O=C([O-])CC(=O)[O-].[Cu+2].[OH3+].[OH3+] | 24.9% | 11.2% | 12.2% | -19.6% | -9.35% | 6.1%
32 | CC1(C)N=C(N)N=C(N)N1c1ccc(CCc2ccc(S(=O)(=O)F)c(Cl)c2)c(Cl)c1 | 99.2% (active) | 99.7% (active) | 99.8% (active) | 98.7% (active) | 99.2% (active) | 99.7% (active)
33 | CCC[N+](CCC)(CCC)CCC.N#CC(C#N)=C([SH2+])[SH2+].N#CC(C#N)=C([SH2+])[SH2+].N#CC(C#N)=C([SH2+])[SH2+].[Cr+3] | -3.1% | 10.2% | 11.8% | -35% | 9.1% | 7.5%
34 | O=C(O)C(CSC(c1ccccc1)(c1ccccc1)c1ccccc1)N=Cc1cccs1 (configuration not stated) | -8% | -1.65% | -1.95% | -33.9% | 43.3% | -18.2%
35 | CCC[CH2][Sn]([CH2]CCN(C)C)([CH2]CCN(C)C)[CH2]CCN(C)C | 38.5% | 8.4% | 12.8% | 15.2% | -1.95% | 28.2%
36 | ClCC1CCN(CCc2ccccc2)CC1 | -5.5% | 13.8% | 8.65% | -36.6% | -17.8% | 9.65%
37 | COC(=O)c1ccccc1NC(=O)C(=O)CC(=O)CC(c1ccccc1)c1c(O)c2ccccc2oc1=O (configuration not stated) | -15.7% | -3.5% | 15.9% | 11.3% | 24.9% | 21.2%
